# Source: PubChem BioAssay AID1347417 (National Center for Advancing Translational Sciences (NCATS), 2020)
# Values joined by “and” are separate entries in the source; they are usually repeats but may differ in a detail not shown here. Equal values may be shown once. In all, about 120,000 compounds went through this assay and about 5,300 (4.4%) were called active. Roughly 22% stayed inconclusive and do not appear here. Calls follow the shape of the dose curve; as a rule, active = well fitted inhibition curve with a large enough effect; inconclusive = small, poorly fitted or top-dose-only effect; inactive = no such curve, though single readings can be large or run the other way. The sample as a whole holds a higher share of actives than the screen did. A structure can be active in one record and inactive in another.
# Experiment: qHTS Primary assay for Inhibitors of Plasmodium falciparum Dd2 growth in vitro; also: nearly all actives have a fitted effect of over 65% in size;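 as to activity, negative = inhibition: plate controls were DMSO vehicle for no effect and reference drug for full effect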
# Details: P. falciparum Dd2 growth, SYBR Green, 72 h; series mostly up to 28.9 µM; activity, negative = inhibition: at the top concentration
# Outline: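 Infected erythrocytes (Dd2, 0.3% parasitemia, 2.5% hematocrit final) are added to compound in RPMI-1640/Albumax II medium, grown 72 h at 37C in low oxygen, then lysed with saponin/Triton-X containing SYBR Green and read by fluorescence.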
# Potency is read from the fitted curve at half-maximal effect.
SMILES,Potency,"activity, negative = inhibition",outcome
Cc1ccc(CN2CCCC23Cc2ccccc2CNC3=O)cc1C (centres undefined),,-14% (inactive),
CC1=C[C@@H](CNC(=O)NC(C)C)[C@H](C(C)C)C[C@H]1Cc1nnc(-c2ccncc2)o1,,-13.7% [at 44.1 µM] (inactive),
CCc1cc(=O)n(CC(=O)Nc2ccc(OC)c(OC)c2)c(N2CCOCC2)n1,,,inactive
COc1ccccc1N1CCN(c2ncnc3onc(-c4ccc(F)cc4)c23)CC1,,-11.9% (inactive),
Cc1cc(=O)n(CC(=O)Nc2cccc([N+](=O)[O-])c2)c(-n2nc(C)cc2C)n1,,,inactive
COc1ccc(Nc2ncc(C(=O)Nc3cc(C)ccc3OC)c3ccccc23)cc1,,,inactive
COC1C(=O)N(C2CCN(Cc3ccc(O)cc3)CC2)C12CCOCC2 (centres undefined),,-25.7% (inactive),
COc1ccc(CNC(=O)c2cccc3c2CCN3C(=O)c2ccc(F)cc2)cc1OC,,,inactive
O=C([C@@H]1C[C@H](Oc2ccccc2)CN1C(=O)NC1CCCCC1)N1CCCC1,,-1.4% (inactive),
C[S+](=O)([O-])N1CC2(Cc3ccccc31)CN(C(=O)C1CC1)C2,,-4.62% [at 44.1 µM] (inactive),
O=C(c1cccs1)N1CC(Oc2ccc(-c3nc(-c4ccccc4)no3)cc2)C1,,8.59% [at 5.79 µM] (inactive),
O=C(NC1CCN(Cc2ccccc2)CC1)c1ccc(Cn2c(=O)c3ccccc3n(Cc3cccc(F)c3)c2=O)cc1,7.94 µM (active),,
CCOc1ccc(-c2cc3nc(C4CCN(C(=O)OC(C)(C)C)CC4)c(C(=O)Nc4cccc(CC)c4)cn3n2)cc1,7.94 µM (active),,
Cc1cccc(C(=O)N2CC(c3nnc(C(C)C)o3)C3(CCOCC3)C2)c1 (centres undefined),,-19.4% (inactive),
COc1ccc2nc(C[C@@H]3C[C@@H](C(C)C)[C@H](CNC(=O)CC(C)(C)CC(=O)O)C=C3C)[nH]c2c1,,,inactive
COc1cc2nc(NCC(C)c3ccccc3)n3nc(-c4ccccc4)nc3c2cc1OC (centres undefined),3.55 µM (active),,
O=C(c1ccccc1F)N1CC(Oc2cccc(-c3nc(-c4ccccc4)no3)c2)C1,,36.6% [at 5.79 µM] (inactive),
Cc1ccc(S(=O)(=O)c2cn(Cc3ccccc3)c3cc(N4CCCC4)c(F)cc3c2=O)c(C)c1,12.6 µM (active),,
Cc1ccc2c(c1)N1C(=O)OC[C@@H]1CCN(C(=O)c1ccno1)C2,,20.7% [at 44.1 µM] (inactive),
CC(Cn1cncn1)Nc1nc(-c2ccncc2)nc2c1cnn2C (centres undefined),,-8.69% (inactive),
COC1CCN(CC2CCCCCN2C(=O)NCc2ccc(F)cc2)CC1 (centres undefined),,,inactive
Cc1ccc2oc3c(c(=O)c2c1)C(c1ccc([N+](=O)[O-])cc1)N(CCCN1CCOCC1)C3=O (centres undefined),10 µM (active),,
CCOc1ccc(-c2cc(C)n3nc(C(=O)Nc4ccc(C)c(C)c4)cc3n2)cc1,,-17.2% (inactive),
Cc1ccc(S(=O)(=O)NCc2nc3nc(C)cc(C)n3n2)cc1,,,inactive
COc1ccc(N2CCC(NC(=O)c3ccc(N(C)C)cc3)C2=O)cc1 (centres undefined),,-12% (inactive),

SMILES,Potency,"activity, negative = inhibition",outcome
COc1cccc(-c2ccnc3nc(Cc4cc(F)cc(F)c4)nn23)c1,10 µM (active),,
Cc1ccc(-n2cnc3cc(C(=O)NCCC4=CCCCC4)ccc32)cc1Cl,,-1.01% (inactive),
O=C(Cc1ccc(OC(F)(F)F)cc1)N1CC2CC(C1)[C@H]1CCCC(=O)N1C2 (some centres undefined),,-23.3% (inactive),
Cc1nn2c(c1-c1ccccc1-c1ccccc1)N(C(=O)CN1CCOCC1)CCC2,,,inactive; activator; fitted 1.5849 uM [at 44.1 µM]
COc1ccc(C(=O)N[C@H](c2cnn(C)c2)C2CC(O)C2)c(F)c1F (some centres undefined),,-3.56% (inactive),
COc1cccc(CN2CCN(Cc3ncccc3C)CC2)c1O,,-14% (inactive),
CC(C)c1nccn1CCCNc1nc(-c2ccncc2)nc2c1cnn2C,12.6 µM (active),,
CCc1ccc(NC(=O)c2cnc3c(-c4ccccc4)c(C)nn3c2C)cc1,,28.5% (inactive),
COc1ccc(CCNC(=O)c2c3c(nc4ccccc24)C(=O)N(C2CCCCC2)C3)cc1OC,,,inactive
Cc1cccc(C)c1-c1nc(C(=O)N2CCN(c3ncccn3)CC2)n2ccccc12,inactive and 12.6 µM (active),,
O=C1CO[C@H]2CN(C3CCC3)C[C@H]2N1Cc1ccc(OC(F)(F)F)cc1,10 µM (active),,
CC(=O)c1c(C)nn(CC(=O)N2C[C@H](O)[C@@H](N3CCC(O)CC3)C2)c1C,,11% (inactive),
CCOC(=O)c1ccc(NC(=O)CCS(=O)(=O)c2ccc(C)cc2)cc1,,3.65% (inactive),
COc1ccc(CCC(=O)NCc2ccc3c(c2)CCN3C(=O)c2ccc(F)cc2)cc1,4.47 µM (active),,
CN(C)c1nc2c(c(=O)[nH]1)CCN(Cc1ccncc1)CC2,,,inactive [at 5.79 µM]
COc1ccc(CN2CC[C@@H]3CN(S(C)(=O)=O)[C@@H]3C2)c(OC)c1,,,inactive
CN1CCCN(S(=O)(=O)c2ccccc2)CCC(=O)NCC1,,25.3% (inactive),
Cn1ncc(N2CCC(C(=O)N3CC=C(c4ccccc4)CC3)C2)cc1=O (centres undefined),,,inactive
O=C(c1ccc(F)cc1)N1CCC2(CN[S+](=O)([O-])c3ccccc3N2)C1 (centres undefined),,3.8% (inactive),
CCc1cccc(NC(=O)c2cnc(N3CCOCC3)c3ccccc23)c1,,-1.56% (inactive),
O=C(NC1CCN(c2cc(-c3ccc(Cl)cc3)[nH]n2)CC1)c1ccccc1F,,-19.1% (inactive),
Cc1c(Cl)cccc1NC(=O)C1CCCN(C(=O)c2cnn(-c3ccccc3)c2-n2cccc2)C1 (centres undefined),,,inactive
Cc1ccccc1-c1ccc(C(=O)NCCCn2ccnc2C(C)C)cn1,,-12.5% (inactive),
C[S+](=O)([O-])N1CC2ON=C(C(=O)O)C2C1 (centres undefined),,,inactive
